Holding throughout (assay): Euclidean distance of Cell Painting phenotypic profile (signed KS, 77 features) to DMSO centroid (dimensionless distance); higher = stronger phenotypic change vs DMSO (phenoactivity)
Settings in all cases: 48 h; 5 or 10 uM (library dependent)

The test system of one experiment is 786-O. The essentials: (§1)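 Phenoactivity is computed as Euclidean distance to the median vehicle profile. The profiles, drawn from 77 Harmony features scored as signed Kolmogorov-Smirnov statistics versus same-plate vehicle wells, were corrected for plate position, correlation-weighted and replicate-averaged at the top dose. Stained cells were imaged confocally at 20X (9 fields/well) after 48 h with library compounds at 10 or 5 uM, 0.1% DMSO final, in five cancer lines and a healthy fibroblast line.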

In another experiment the test system is A549. The essentials: as §1
The next experiment relates to DU145. An outline of the steps:
as §1

The next experiment has as its system FB. An outline of the steps: as §1
For another experiment, the system named is HEPG2. The essentials: as §1
The test system of another experiment is OVCAR4. The essentials:
as §1

As to `CCN1CCN(C(=O)Cc2ccc(Nc3ncc(F)c(Nc4ccc(C(=O)Nc5ccccc5Cl)cc4)n3)cc2)CC1` [Aurora A Inhibitor I], the Euclidean distance is 5.7 in the experiment with 786-O; 4.77 with A549; 1.39 with DU145; 3.33 in the experiment on FB; 4.52 with HEPG2; 3.43 in the experiment with OVCAR4.

`C[S+]([O-])CCCCN=C=S` (centres undefined) [sulforaphane]: the Euclidean distance in the experiment on 786-O stood at 1.73; in the experiment with A549, 1.68; with DU145 it was 1.89; with FB, 2.33; in the experiment with HEPG2 it was 2.6; in the experiment on OVCAR4 it was 1.58.

On to `CN(C)C(=O)Oc1ccc[n+](C)c1` [Pyridostigmine Bromide], for which the Euclidean distance in the experiment on 786-O came to 0.816; in the experiment on A549, 0.961; in the experiment with DU145, 0.672; in the experiment with FB, 0.846; in the experiment on HEPG2, 0.726; in the experiment with OVCAR4 it was 0.777.

As to `CC(C)N(CCNC(=O)CN1CCCC1=O)C(C)C` [Pramiracetam], the Euclidean distance in the experiment on 786-O was 1.35; in the experiment with A549 it was 1.08; in the experiment on DU145 it was 0.543; in the experiment on FB, 0.932; with HEPG2, 0.534; with OVCAR4 it was 0.853.

Values taken from the supplement of paper PMC10127200.
